# ± gives the standard deviation of the averaged measurements. The full ranking holds about 1,600 compounds; the median of “mitochondrial oxygen consumption rate normalised to cell number, Z score over the library” is about 0.065, and the lowest 2% start at about -2.2. Shown is part of a subset that was picked to be rich in the lowest values.
# System: FaDu
# Assay: mitochondrial oxygen consumption rate normalised to cell number, Z score over the library; higher = higher oxygen consumption (negative = OCR reduction)
# Conditions: treatment time 24 h; assay medium: 5 mM galactose, 5 mM pyruvate, 4 mM glutamine; 10 µM
# Procedure: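 Primary screen: FaDu cells were incubated 24 h with Pharmakon 1600 / TDI oncology set compounds at 2 or 10 uM. Mitochondrial-specific OCR (basal minus 2 uM antimycin A) was measured on a Seahorse XF96 in assay medium with 5 mM galactose, 5 mM pyruvate and 4 mM glutamine, then corrected for Hoechst cell number and expressed as a Z score […]. Compounds that cut cell number by >66% were excluded. Two repeats.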
row,SMILES,mitochondrial oxygen consumption rate normalised
1,CO[C@@]12[C@H](COC(N)=O)C3=C(C(=O)C(C)=C(N)C3=O)N1C[C@@H]1N[C@@H]12,-2.77 ± 0.14
2,O=C(O)CCC(=O)OC[C@@H](NC(=O)C(Cl)Cl)[C@H](O)c1ccc([N+](=O)[O-])cc1,-1.19 ± 0.7
3,CC1CC(OC(=O)C(O)c2ccccc2)CC(C)(C)C1 (stereo not given),0.62 ± 0.34
4,C[C@@H](c1ncncc1F)[C@](O)(Cn1cncn1)c1ccc(F)cc1F,-0.0277 ± 0.47
5,Cc1cc(N)c2ccccc2[n+]1CCCCCCCCCC[n+]1c(C)cc(N)c2ccccc21,-2.58 ± 0.47
6,O=C1NS(=O)(=O)c2ccccc21,0.156 ± 0.036
7,COC(=O)C(N)CS (stereo not given),0.244 ± 0.32
8,CC(=O)CC(c1ccc([N+](=O)[O-])cc1)c1c(O)c2ccccc2oc1=O (stereo not given),0.325 ± 0.51
9,CCOc1cc(NC(C)=O)ccc1C(=O)OC,-0.0275 ± 0.23
10,CO[C@H](C(=O)[C@@H](O)[C@@H](C)O)[C@@H]1Cc2cc3cc(O[C@H]4C[C@@H](O[C@@H]5C[C@@H](O)[C@H](O)[C@@H](C)O5)[C@H](O)[C@@H](C)O4)c(C)c(O)c3c(O)c2C(=O)[C@H]1O[C@H]1C[C@@H](O[C@@H]2C[C@@H](O)[C@@H](O[C@@H]3C[C@](C)(O)[C@H](O)[C@@H](C)O3)[C@@H](C)O2)[C@H](O)[C@@H](C)O1,-3.768 ± 0.0062
11,CC1CC2C3CCC4=CC(=O)C=CC4(C)C3(F)C(O)CC2(C)C1C(=O)CO (stereo not given),0.242 ± 0.014
12,CC(C)CCCC(C)NC(C)C (stereo not given),0.505 ± 0.85
13,CNC(=O)c1c(I)c(NC(C)=O)c(I)c(C(=O)O)c1I,-0.0805 ± 0.4
14,CN1CCCN=C1/C=C/c1cccc(O)c1,0.441 ± 0.03
15,CCOc1ccc(S(=O)(=O)O)c2cccnc12,0.206 ± 0.45
16,CC(C)(C)CC(C)(C)c1cc(Cc2cc(C(C)(C)CC(C)(C)C)cc(-n3nc4ccccc4n3)c2O)c(O)c(-n2nc3ccccc3n2)c1,0.425 ± 0.54
17,O=C1c2ccccc2C(=O)C1c1ccccc1,-1.52 ± 0.92
18,NC[C@H]1O[C@H](O[C@H]2[C@H](O[C@@H]3O[C@H](CO)[C@@H](O)[C@H]3O)[C@@H](O)[C@H](N)C[C@@H]2N)[C@H](N)[C@@H](O)[C@@H]1O,0.994 ± 0.3
19,CCCCC(CC)COC(=O)C=Cc1ccc(OC)cc1 (stereo not given),0.103 ± 0.58
20,CCCCCCCCNC(C)C(O)c1ccc(SC(C)C)cc1 (stereo not given),-3.24 ± 0.087
21,CC(NCCc1ccc(O)cc1)C(O)c1ccc(O)cc1 (stereo not given),-0.342 ± 0.3
22,CC(COc1ccccc1)NC(C)C(O)c1ccc(O)cc1 (stereo not given),0.554 ± 0.81
23,CCCCC(CC)COC(=O)c1ccccc1O (stereo not given),0.409 ± 0.072
24,Clc1ccc(COC(Cn2ccnc2)c2ccc(Cl)cc2Cl)c(Cl)c1 (stereo not given),-0.399 ± 0.35
25,C=CCOC(Cn1ccnc1)c1ccc(Cl)cc1Cl (stereo not given),-0.834 ± 0.055
26,Clc1ccc(COC(Cn2ccnc2)c2ccc(Cl)cc2Cl)cc1 (stereo not given),-2.19 ± 0.39
27,NC(=O)[C@@H]1CCCN1C(=O)[C@H](Cc1c[nH]cn1)NC(=O)[C@@H]1CCC(=O)N1,-1.1 ± 0.47
28,CC(C)CC(N)=O,0.337 ± 0.48

row,SMILES,mitochondrial oxygen consumption rate normalised
1,O=C([O-])/C=C/C(=O)[O-].[Fe+2],-0.129 ± 0.31
2,CC(=O)Oc1cccc(O)c1,0.689 ± 0.62
3,CC(O)C(=O)O.N (stereo not given),0.0377 ± 0.64
4,Nc1ncn([C@H]2C[C@H](O)[C@@H](CO)O2)c(=O)n1 [Decitabine],0.0464 ± 0.58
5,Nc1ccn([C@@H]2O[C@H](CO)[C@@H](O)[C@@H]2O)c(=O)n1,0.901 ± 0.043
6,Nc1ncn([C@@H]2O[C@H](CO)[C@@H](O)[C@H]2O)c(=O)n1 [Azacitidine],0.38 ± 0.39
7,Nc1ccn([C@@H]2O[C@H](CO)[C@@H](O)[C@@H]2O)c(=O)n1 [Cytarabine;  Ara-C],1.36 ± 0.84
8,Nc1ncn([C@@H]2O[C@H](CO)[C@@H](O)[C@H]2O)c(=O)n1,-2.25 ± 0.072
9,Nc1nc2[nH]cnc2c(=S)[nH]1 [Thioguanine],0.0465 ± 0.27
10,Nc1nc2[nH]cnc2c(=S)[nH]1,-2.58 ± 0.18
11,S=c1[nH]cnc2nc[nH]c12,-1.7 ± 0.17
12,CN1CCN(c2cc3c(cc2F)c(=O)c(C(=O)O)cn3-c2ccc(F)cc2)CC1,-0.0696 ± 0.52
13,CCCCCCCCCCCCCCCCOP(=O)([O-])OCC[N+](C)(C)C,-1.18 ± 0.45
14,CCC(=O)NCC[C@@H]1CCc2ccc3c(c21)CCO3,-0.125 ± 0.067
15,CCN(CC)CCNC(=O)c1c(C)[nH]c(/C=C2\C(=O)Nc3ccc(F)cc32)c1C [Sunitinib Malate],-0.335 ± 0.17
16,CCCCCCCCCCOc1cc2c(O)c(C(=O)OCC)cnc2cc1OCC,-0.591 ± 0.88
17,Cc1cc2nc3ccc(N(C)C)cc3[s+]c2cc1N,-0.959 ± 0.51
18,CN(C)CCC=C1c2ccccc2COc2ccccc21,0.0965 ± 0.76
19,CC(=O)Oc1cc(C(C)C)c(OCCN(C)C)cc1C,-0.219 ± 0.18
20,O=C1CC[C@@H](C(=O)O)N1,0.186 ± 1.2
21,O=C1[C@H](CC[C@H](O)c2ccc(F)cc2)[C@@H](c2ccc(O)cc2)N1c1ccc(F)cc1,-0.13 ± 0.35
22,COc1ccc2cc3[n+](cc2c1OC)CCc1cc2c(cc1-3)OCO2,-5.87 ± 0.012
23,COc1ccc2c(c1OC)C(=O)O[C@@H]2[C@H]1c2c(cc3c(c2OC)OCO3)CCN1C,0.129 ± 0.48
24,CC[C@H]1OC(=O)[C@H](C)C(=O)[C@H](C)[C@@H](O[C@@H]2O[C@H](C)C[C@H](N(C)C)[C@H]2O)[C@](C)(OC)C[C@@H](C)C(=O)[C@H](C)[C@H]2N(CCCCn3cnc(-c4cccnc4)c3)C(=O)O[C@]12C,-0.0307 ± 0.49
25,NC(=O)NS(=O)(=O)c1ccc(N)cc1,0.826 ± 1.4
26,Cc1cc(-c2ccc(/N=N/c3ccc4c(S(=O)(=O)O)cc(S(=O)(=O)O)c(N)c4c3O)c(C)c2)ccc1/N=N/c1ccc2c(S(=O)(=O)O)cc(S(=O)(=O)O)c(N)c2c1O,1.24 ± 1
27,Cc1cc(=O)oc2cc(O)ccc12,0.758 ± 0.23

# From the supplement of paper PMC4962491
